Screening results: PubChem BioAssay, National Center for Advancing Translational Sciences (NCATS)
FMDV antiviral – FMDV antiviral activity by firefly signal; FMDV antiviral cell assay, firefly luciferase signal; 120,000 compounds, 0.23% hits; Potency, µM (titrated, usually from 57.5 µM), for inactives: at the highest dose activity change, negative = inhibition, actives largely listed as inhibitors; further: nearly all actives have a fitted effect of over 60% in size
FMDV RLuc – shows antiviral activity in FMDV Renilla assay; FMDV replicon cells, Renilla luciferase signal; Potency, µM (titrated, usually from 57.5 µM), for inactives: top-dose activity change, negative = inhibition, actives largely listed as inhibitors; 120,000 compounds, 0.32% hits; AID 1745857; further: nearly all actives have a fitted effect of over 55% in size
Numbers without * were called inactive; ? = inconclusive; [ ] = another dose, or the depositor's remark. Sampled rows, rich in hits. Any-hit rate of the full collection: about 0.45%. The call rests on the fitted dose curve. On the % scale 0 is the no-effect control and ±100 the full control effect; potency means the concentration at half of the fitted maximal effect.

SMILES	FMDV antiviral	FMDV RLuc
CNC(=O)c1ccccc1OCc1coc(-c2cccc(F)c2)n1	?	25µM*
CC(C)N1CNc2c(c(=O)[nH]c(=O)n2-c2cccc(Cl)c2)C1	45%	17%
COc1ccc(CNC(=O)c2nccnc2N)cc1OC	6%	9%
CC(C(=O)Nc1sc2c(c1C#N)CCCCC2)n1cnc2c1c(=O)n(C)c(=O)n2C (stereo unspecified)	?	14µM*
O=C(Cc1ccccc1)NC1CCN(c2ccc(S(=O)(=O)C(F)(F)F)cc2)CC1	3.2µM*	3.5µM*
CCS(=O)(=O)c1ncc(Cl)c(C(=O)N(Cc2ccccc2)C2CCS(=O)(=O)C2)n1 (stereo unspecified)	?	25µM*
O=C(Nc1cn[nH]c1)N1CCCCC1Cc1ccccc1 (stereo unspecified)	10%	-7%
CCc1nc(C)c(C(=O)O)s1	-4%	6%
O=C(CSc1nccn2nc(-c3cccc4ccccc34)cc12)N1CCN(c2ccc(F)cc2)CC1	12%	-5%
COc1ccc(NC(=O)CCCS(=O)(=O)c2nc(-c3ccc(OC)c(OC)c3)cc(C(F)(F)F)n2)cc1OC	28µM*	-7%
Cc1ccccc1CC(=O)Nc1cccc2ncccc12	21%	9%
Cc1nc(CN2CCN(S(=O)(=O)c3ccccc3Cl)CC2)cs1	-11%	-5%
O=C(c1ccc(Cl)cc1)N1CCN(c2nc3ccccc3s2)CC1	13%	0%
Cc1nccc(CNC(=O)c2ccc3ncsc3c2)n1	2%	2%
COc1ccc(C(=O)Oc2ccc3c(=O)c(Oc4cccc(OC)c4)coc3c2)cc1	0%	4%
CCOc1ccc(/C=C(\C)[N+](=O)[O-])cc1	?	-27%
CCCCCCCCOc1ccc(C=NC(C)c2ccccc2)c(O)c1 (stereo unspecified)	9%	5%
Cc1ccc(C(C)C)c(OCC(O)Cn2cnc3c2c(=O)n(C)c(=O)n3C)c1 (stereo unspecified)	25µM*	25µM*
Cc1oc(-c2cccs2)nc1CC(=O)Nc1ccccc1C(C)(C)C	-7%	14%
O=C(Nc1ccc2ccccc2n1)c1ccc(S(=O)(=O)N2CCCCC2)cc1	?	32µM*
O=C(Nc1ccc(-n2cccn2)c(F)c1)C1CCN(C(=O)c2ccco2)CC1	-7%	-19%
C[C@@H]1O[C@@H](O[C@H]2C[C@@H](O)[C@]3(CO)[C@H]4[C@H](O)C[C@]5(C)[C@@H](C6=CC(=O)OC6)CC[C@]5(O)[C@@H]4CC[C@]3(O)C2)[C@H](O)[C@H](O)[C@H]1O	-69%[11.5 µM]	-76%
COc1cccc2cc(C(=O)NCc3ccc(C(=O)N4CCCCC4)cc3)c(=O)oc12	-7%	-22%
NC(=O)c1ccccc1OCc1coc(-c2ccc(F)cc2)n1	6%	?
Cc1csc2nc(-c3cccc(NC(=O)c4cccc(F)c4)c3)cn12	-4%	13µM*
SMILES	FMDV antiviral	FMDV RLuc
O=C(Nc1ccccc1Oc1ccccc1)c1cccc(CN2CCCC2=O)c1	17%	17%
CCCCC(CC)CN=C(N)NC(N)=NCCCCCCN=C(N)NC(N)=NCC(CC)CCCC (stereo unspecified)	?	28µM*
CC(C)S(=O)(=O)c1oc(-c2ccc(F)cc2)nc1S(=O)(=O)c1ccccc1	?	4%
CCCCS(=O)(=O)c1oc(-c2ccc(F)cc2)nc1S(=O)(=O)c1ccccc1	28µM*	6%
CCc1ccc(-c2nc(SCC(=O)N3CCCC3c3ccc4c(c3)OCCCO4)n[nH]2)cc1 (stereo unspecified)	?	28µM*
CCn1c2c(c(=O)n3ncc(C(=O)N4CCN(c5ccc(C(C)=O)cc5)CC4)c13)CN(Cc1ccc(OC)cc1)CC2	?	22µM*
COc1ccc(-c2nc(C)c(-c3ccccc3)s2)cc1	267%	25%
Cn1c(=O)c2c(ncn2Cc2ccc(F)cc2)n(C)c1=O	8%	-6%
CCOc1ccc(CN(CC)Cc2cc(=O)n3[nH]c(-c4cccc(C)c4)cc3n2)cc1	-13%	-11%
Cc1ccccc1NC(=O)Cn1nnc(C(=O)NCc2cccs2)c1N	100%	56%
CCCn1nc(C(=O)Nc2ncc(Cc3cccc(Cl)c3)s2)ccc1=O	28µM*	?
N#Cc1ccc(OCC(=O)NNC(=O)C2CC(=O)Nc3cc(F)ccc32)cc1 (stereo unspecified)	-1%	-3%
CCOc1cc(OCC)cc(C(=O)Nc2ccc(N3CCN(C(=O)c4ccccc4C)CC3)cc2)c1	-7%	-7%
Cc1cccc(C)c1NC(=O)c1ccc2ncsc2c1	22µM*	5%
O=C(CSc1ncnc2ccccc12)c1ccc2c(c1)OCCCO2	-31%	14µM*
O=C(c1ccc(N2C(=O)CCS2(=O)=O)cc1Cl)N1CCCCC1	-1%	7%
CCCOc1cccc(C(=O)Nc2ccc(-c3cc4ccccc4oc3=O)c(C)c2)c1	3%	-14%
COC1CC(OC2CCC3(/C=N/O)[C@H]4CCC5(C)C(C6=CC(=O)OC6)CCC5(O)[C@@H]4CCC3(O)C2)OC(C)C1O (stereo partly specified)	?	0.35µM*
COC1CC(OC2CCC3(C)C(CC[C@@H]4[C@@H]3CCC3(C)C(C5=CC(=O)OC5)C(OC(C)=O)CC43O)C2)OC(C)C1O (stereo partly specified)	-83%	-76%
O=C(CCc1nnc2ccc(NCc3ccc4c(c3)OCO4)nn12)N1CCN(c2ccccc2)CC1	8%	-13%
